Test results: PubChem BioAssay (Tox21)
Results filed as inconclusive are left out. Where a call stands in place of a potency, no number is given. Activity calls are given as the source filed them. Calls follow the shape of the dose curve; as a rule, active = well fitted cell-killing curve with a large enough effect in the repeat runs; inconclusive = weak or mixed curves, or effect the other way; inactive = flat fitted curve, though single readings scatter.

Test: cAMP Responsive Elements (CRE) small molecule antagonists, cell-based qHTS assay: qHTS cell viability counter screen (AID 2060913); also: nearly all actives have a fitted effect of over 40% in size
Conditions: CRE-bla HEK293T viability, CellTiter-Glo luminescence, 5 h; series mostly up to 92.4 µM
Outline: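 Viability of NKH477-stimulated (0.25 uM final) CRE-bla HEK293T cells is measured by CellTiter-Glo luminescence following 3 hrs compound exposure at 37 C.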
With N#CC(O)c1ccccc1 (stereo not given) the Potency was “inactive”.
In the case of CC(O)CCO (stereo not given), the Potency is reported as “inactive”.
With OCCOc1ccccc1 the Potency was “inactive”.
For C[C@H]1CNCCc2ccc(Cl)cc21, the Potency was “inactive”.
With O=C1CN=C(c2ccccc2)c2cc([N+](=O)[O-])ccc2N1 the Potency was “inactive”.
In the case of O=C1C[C@@H]2OCC=C3CN4CC[C@]56c7ccccc7N1[C@H]5[C@H]2[C@H]3C[C@H]46, the Potency is reported as “inactive”.
With NNCc1ccccc1 the Potency was “inactive”.
With CC(C)N(C(=O)SCC(Cl)=C(Cl)Cl)C(C)C the Potency was “inactive”.
For Cc1ncsc1CCCl, the Potency was “inactive”.
For CC[C@@H](CO)NC(=O)[C@@H]1C=C2c3cccc4[nH]cc(c34)C[C@H]2N(C)C1, the Potency was “inactive”.
For CC(C)c1ccc(NC(=O)N(C)C)cc1, the Potency was “inactive”.
With CCC(=O)c1ccccc1 the Potency was “inactive”.
With O=c1[nH]c(Cl)c(Cl)cc1Cl the Potency was “inactive”.
With O=C(O)COc1nc(Cl)c(Cl)cc1Cl the Potency was “inactive”.
For O=C1CN=C(c2ccccc2)c2cc(Cl)ccc2N1CC1CC1, the Potency was “inactive”.
With O=[N+]([O-])C(Br)Br the Potency was “inactive”.
For N#CC(Cl)Cl, the Potency was “inactive”.
In the case of CC(=O)c1cc2c(cc1C)C(C)(C)C(C)CC2(C)C (stereo not given), the Potency is reported as “inactive”.
For COC1=CC(=O)O[C@@H](/C=C/c2ccccc2)C1, the Potency was “inactive”.
With Nc1ccc(Cl)cc1C(=O)c1ccccc1F the Potency was “inactive”.
For CCCCCCCCCc1ccc(O)cc1, the Potency was “inactive”.
In the case of NNC(=O)c1cccnc1, the Potency is reported as “inactive”.
For c1ccc(-c2cccc(-c3ccccc3)c2)cc1, the Potency was “inactive”.
With COP(=O)(OC)Oc1ccc([N+](=O)[O-])cc1 the Potency was “inactive”.
For CC(=O)CC(c1ccc(Cl)cc1)c1c(O)c2ccccc2oc1=O (stereo not given), the Potency was “inactive”.
In the case of C=CCOCC1CO1 (stereo not given), the Potency is reported as “inactive”.
For C[C@]12CC[C@H]3[C@@H](CCC4=CC(=O)CC[C@@H]43)[C@@H]1CC[C@@H]2O, the Potency was “inactive”.
For O=C(O)C(F)(F)C(F)(F)C(F)(F)C(F)(F)C(F)(F)C(F)(F)C(F)(F)C(F)(F)C(F)(F)F, the Potency was “inactive”.
In the case of Cl, the Potency is reported as “inactive”.
In the case of Nc1ccc(Br)cc1, the Potency is reported as “inactive”.
With O=C(Cl)CCl the Potency was “inactive”.
In the case of Cc1nc(N(C)C)nc(OC(=O)N(C)C)c1C, the Potency is reported as “inactive”.
In the case of Nc1ccc(N)cc1, the Potency is reported as “inactive”.
With NCc1cccnc1 the Potency was “inactive”.
With Cc1ccc(N)cc1 the Potency was “inactive”.
For CC(=O)O.CC(=O)O.CC(=O)O.CC(=O)O.CC(=O)O.CC(=O)O.CC(=O)O.O.O.[Cr].[Cr].[Cr], the Potency was “inactive”.
For Cc1ccc([N+](=O)[O-])cc1C, the Potency was “inactive”.
With Fc1ccc(C2(Cn3cncn3)OC2c2ccccc2Cl)cc1 (stereo not given) the Potency was “inactive”.
For Clc1cc(Cl)c(-c2cc(Cl)c(Cl)cc2Cl)cc1Cl, the Potency was “inactive”.
With COCC(=O)N(c1c(C)cccc1C)C(C)C(=O)OC (stereo not given) the Potency was “inactive”.

Test: cAMP Responsive Elements (CRE) small molecule agonists, cell-based qHTS assay: qHTS cell viability counter screen (AID 2060914);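 also: viability read after 3 h of compound exposure; nearly all actives have a fitted effect of over 50% in size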
Conditions: CRE-bla HEK293T viability, CellTiter-Glo luminescence, 5 h; series mostly up to 92.4 µM
Outline: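 Cytotoxicity counter screen multiplexed with the CRE-bla reporter assay in HEK 293T cells: 3 h compound exposure at 37 °C, followed by CellTiter-Glo luminescence measured in the same wells.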
In the case of N#CC(O)c1ccccc1 (stereo not given), the Potency is reported as “inactive”.
With CC(O)CCO (stereo not given) the Potency was “inactive”.
In the case of OCCOc1ccccc1, the Potency is reported as “inactive”.
For C[C@H]1CNCCc2ccc(Cl)cc21, the Potency was “inactive”.
For O=C1CN=C(c2ccccc2)c2cc([N+](=O)[O-])ccc2N1, the Potency was “inactive”.
For O=C1C[C@@H]2OCC=C3CN4CC[C@]56c7ccccc7N1[C@H]5[C@H]2[C@H]3C[C@H]46, the Potency was “inactive”.
With NNCc1ccccc1 the Potency was “inactive”.
For CC(C)N(C(=O)SCC(Cl)=C(Cl)Cl)C(C)C, the Potency was “inactive”.
With Cc1ncsc1CCCl the Potency was “inactive”.
For CC[C@@H](CO)NC(=O)[C@@H]1C=C2c3cccc4[nH]cc(c34)C[C@H]2N(C)C1, the Potency was “inactive”.
With CC(C)c1ccc(NC(=O)N(C)C)cc1 the Potency was “inactive”.
In the case of CCC(=O)c1ccccc1, the Potency is reported as “inactive”.
In the case of O=c1[nH]c(Cl)c(Cl)cc1Cl, the Potency is reported as “inactive”.
With O=C(O)COc1nc(Cl)c(Cl)cc1Cl the Potency was “inactive”.
For O=C1CN=C(c2ccccc2)c2cc(Cl)ccc2N1CC1CC1, the Potency was “inactive”.
With O=[N+]([O-])C(Br)Br the Potency was “inactive”.
For N#CC(Cl)Cl, the Potency was “inactive”.
In the case of CC(=O)c1cc2c(cc1C)C(C)(C)C(C)CC2(C)C (stereo not given), the Potency is reported as “inactive”.
With COC1=CC(=O)O[C@@H](/C=C/c2ccccc2)C1 the Potency was “inactive”.
For Nc1ccc(Cl)cc1C(=O)c1ccccc1F, the Potency was “inactive”.
In the case of CCCCCCCCCc1ccc(O)cc1, the Potency is reported as “inactive”.
In the case of NNC(=O)c1cccnc1, the Potency is reported as “inactive”.
For c1ccc(-c2cccc(-c3ccccc3)c2)cc1, the Potency was “inactive”.
With COP(=O)(OC)Oc1ccc([N+](=O)[O-])cc1 the Potency was “inactive”.
For CC(=O)CC(c1ccc(Cl)cc1)c1c(O)c2ccccc2oc1=O (stereo not given), the Potency was “inactive”.
With C=CCOCC1CO1 (stereo not given) the Potency was “inactive”.
In the case of C[C@]12CC[C@H]3[C@@H](CCC4=CC(=O)CC[C@@H]43)[C@@H]1CC[C@@H]2O, the Potency is reported as “inactive”.
With O=C(O)C(F)(F)C(F)(F)C(F)(F)C(F)(F)C(F)(F)C(F)(F)C(F)(F)C(F)(F)C(F)(F)F the Potency was “inactive”.
In the case of Cl, the Potency is reported as “inactive”.
With Nc1ccc(Br)cc1 the Potency was “inactive”.
In the case of O=C(Cl)CCl, the Potency is reported as “inactive”.
In the case of Cc1nc(N(C)C)nc(OC(=O)N(C)C)c1C, the Potency is reported as “inactive”.
In the case of Nc1ccc(N)cc1, the Potency is reported as “inactive”.
With NCc1cccnc1 the Potency was “inactive”.
With Cc1ccc(N)cc1 the Potency was “inactive”.
For CC(=O)O.CC(=O)O.CC(=O)O.CC(=O)O.CC(=O)O.CC(=O)O.CC(=O)O.O.O.[Cr].[Cr].[Cr], the Potency was “inactive”.
In the case of Cc1ccc([N+](=O)[O-])cc1C, the Potency is reported as “inactive”.
With Fc1ccc(C2(Cn3cncn3)OC2c2ccccc2Cl)cc1 (stereo not given) the Potency was “inactive”.
With Clc1cc(Cl)c(-c2cc(Cl)c(Cl)cc2Cl)cc1Cl the Potency was “inactive”.
In the case of COCC(=O)N(c1c(C)cccc1C)C(C)C(=O)OC (stereo not given), the Potency is reported as “inactive”.
